Source: PubChem BioAssay (NCI)
About 83,000 compounds went through this panel and 20% of them were active in at least one assay; those are over-represented in the sample as a whole.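 Step 1: grow cells in 96-well plates. Step 2: add test compound at a single concentration. Step 3: incubate 48 h. Step 4: record percent growth.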 A number with no mark means an inactive call. Active and inactive are the calls of the source. How the source made its calls: active means growth percent below 10; inactive means the rest.

Each molecule was assayed on RXF 393 renal (assay: NCI-60 one-dose screen, 48 h (100 = growth as untreated, 0 = no growth, -100 = all killed)). Settings: 10 µM unless noted.

Row | Structure (SMILES) | growth
1 | COC(=O)c1sccc1-c1cc(O)c(C(=O)Nc2ccccc2)s1 | 115%
2 | O=C(C1=Cc2cc3ccccc3n2Cc2cnnn21)c1ccc(F)cc1 | 103%
3 | Cc1cccc(N2C(=O)/C(=C/C(Cl)=C/c3ccc([N+](=O)[O-])cc3)SC2=S)c1C | -33.6% (active)
4 | CS(=O)/C(C#N)=C\C=C\c1cccc(Cl)c1 (stereo not given) | 49.5%
5 | CCOC(=O)/C=C1\S/C(=N\Nc2cc(=O)[nH]c3ccc(Br)cc23)N(c2ccccc2)C1=O | 35.2%
6 | Cc1ccc2nc(-c3ccc(C(=O)N/N=C/c4ccc([N+](=O)[O-])cc4)cc3)[nH]c2c1 | 104%
7 | COc1ccc(/C=C/C(c2cc(OC)c(OC)c(OC)c2)n2cncn2)cc1O (stereo not given) | -16.9% (active)
8 | CCCCCCCCCCCCCCCCCCOc1ccccc1CC(=O)NCC[N+](C)(C)C | -39.7% (active)
9 | CCOC(=O)c1c(C)nc2ccccc2c1/C=C/c1ccc(F)cc1 | 101%
10 | N#Cc1c(-c2ccccc2)cc(-c2ccccc2)n(CCCCC(=O)NO)c1=O | -16.5% (active)
11 | COc1cc(Cc2cc(OC)c(O)c(OC)c2)cc(OC)c1O | 86.3%
12 | COc1cc(/C=C/c2cc(/C=C/c3ccc(O)c(OC)c3)n(C(=O)Nc3ccc(Cl)cc3)n2)ccc1O | -53.6% (active)
13 | NS(=O)(=O)c1ccc(C(=O)NN2C(=O)c3ccccc3C2=O)cc1 | 120%
14 | CS(=O)(=O)c1ccc(-c2nc3ccccc3n2CC(=O)N/N=C/c2ccccc2)cc1 | 116%
15 | CCn1cc(C(=O)N/N=C/c2cccc(F)c2)c(=O)c2cc(F)c(N3CCNC(C)C3)c(F)c21 (stereo not given) | -21.6% (active)
16 | CCCC(=O)NC(c1ccc2c(c1)OCO2)c1cc(Cl)c2cccnc2c1O (stereo not given) | 59.9%
17 | O=C(c1cccc(N2CCOCC2)n1)c1c[nH]c2ccccc12 | 99%
18 | Cc1cc(C(=O)CCCC(=O)c2cc(C)c(O)c(C)c2)cc(C)c1O | 84.2%
19 | O=C(/C=C/c1ccccc1)c1cccc2ccccc12 | 12.4%
20 | CNC(=O)c1cc(Oc2ccc3c(c2)sc2nc(-c4ccc(NC(=O)[C@@H](NC(=O)OC)C(C)C)cc4)cn23)ccn1 | 85.3%

Row | Structure (SMILES) | growth
21 | FC(F)(F)c1[nH]ncc1-c1nc2ccc3[nH]ncc3c2c2c1CCCC2 | -62.9% (active)
22 | COC(=O)c1ccc2c(c1)c1c(C)c3cnccc3c(C)c1n2C | -76.1% (active)
23 | CC1=C2[C@@H](CC1)[C@]1(C)O[C@@](C3CCNCC3)(C[C@H]1OC(=O)CO)[C@H]2OC(=O)/C=C/c1ccccc1 | 65.4%
24 | CCOC(=O)CC1CSC(N/N=C/c2ccc(F)c(Br)c2)=N1 (stereo not given) | 111%
25 | O=C1/C(=C/c2cccc(Br)c2)COc2ccc(O)cc21 | 70.6%
26 | O=C(Cn1nc(-c2cccc3ccccc23)ccc1=O)NCc1cccc(Cl)c1 | 37.7% [50 µM]
27 | COc1cc(O)c2c(=O)c3c(CC=C(C)C)cc(OC)c(O)c3oc2c1 | 13.7%
28 | Nc1ccc(Br)cc1C(F)(F)F | 116%
29 | O=C(Nc1ccc(Oc2cccc(Cl)c2)c(Cl)c1)c1cccnn1 | 90.3%
30 | COc1cccc(-c2cn3nc(-c4cn(C)c5ccccc45)sc3n2)c1 | 104%
31 | c1ccc(-c2c(-c3ccccc3)[n+](Cc3ccc4ccccc4c3)cn2Cc2ccc3ccccc3c2)cc1 | -96.2% (active)
32 | COc1ccc(C2[C@@H](c3ccccc3)C(=O)N2c2cc(OC)c(OC)c(OC)c2)cc1F (stereo not given in full) | 13.5%
33 | CC(C)CCC[C@@H](C)[C@H]1CC[C@H]2[C@@H]3CC=C4c5sc(Nc6cc(C(F)(F)F)cc(C(F)(F)F)c6)nc5CC[C@]4(C)[C@H]3CC[C@]12C | 107%
34 | Nc1cc(C(=O)O)cc(-n2c(O)c(C=C3N=c4ccccc4=N3)sc2=S)c1 | 112%
35 | COc1cccc(CNc2c3ccccc3nc3ccccc23)c1OC | 29.9%
36 | Clc1ccc(Nc2ncc(Cc3cccc(Cl)c3Cl)s2)cc1 | 93.3%
37 | CCOC(=O)c1cnn(CC(C)O)c1NC(=O)NCc1cccc(F)c1 (stereo not given) | 111%
38 | C=C1C(=O)O[C@@H]2C3C(=C(C)CC[C@@H]12)CC1O[C@]13C (stereo not given in full) | 91.6% [6.75 µM]
39 | CCOC(=O)C1=C(c2ccccc2)N=C2N(c3ccccc3)N=C(C(C)=O)N2C1c1ccc(F)cc1 (stereo not given) | 75.5%
40 | CCCOC(=O)Nc1nc2ccc(SCC)cc2s1 | 95.8%

The molecules below were run on SF-268 CNS in the same assay as above. Settings: 10 µM unless noted.

Row | Structure (SMILES) | growth
41 | COC(=O)c1sccc1-c1cc(O)c(C(=O)Nc2ccccc2)s1 | 91.7%
42 | O=C(C1=Cc2cc3ccccc3n2Cc2cnnn21)c1ccc(F)cc1 | 100%
43 | Cc1cccc(N2C(=O)/C(=C/C(Cl)=C/c3ccc([N+](=O)[O-])cc3)SC2=S)c1C | 40.5%
44 | CS(=O)/C(C#N)=C\C=C\c1cccc(Cl)c1 (stereo not given) | 17.2%
45 | CCOC(=O)/C=C1\S/C(=N\Nc2cc(=O)[nH]c3ccc(Br)cc23)N(c2ccccc2)C1=O | 85.6%
46 | Cc1ccc2nc(-c3ccc(C(=O)N/N=C/c4ccc([N+](=O)[O-])cc4)cc3)[nH]c2c1 | 101%
47 | COc1ccc(/C=C/C(c2cc(OC)c(OC)c(OC)c2)n2cncn2)cc1O (stereo not given) | 54.1%
48 | CCCCCCCCCCCCCCCCCCOc1ccccc1CC(=O)NCC[N+](C)(C)C | 24.2%
49 | CCOC(=O)c1c(C)nc2ccccc2c1/C=C/c1ccc(F)cc1 | 85.2%
50 | N#Cc1c(-c2ccccc2)cc(-c2ccccc2)n(CCCCC(=O)NO)c1=O | 43%
51 | COc1cc(Cc2cc(OC)c(O)c(OC)c2)cc(OC)c1O | 105%
52 | COc1cc(/C=C/c2cc(/C=C/c3ccc(O)c(OC)c3)n(C(=O)Nc3ccc(Cl)cc3)n2)ccc1O | 13.9%
53 | NS(=O)(=O)c1ccc(C(=O)NN2C(=O)c3ccccc3C2=O)cc1 | 92.8%
54 | CS(=O)(=O)c1ccc(-c2nc3ccccc3n2CC(=O)N/N=C/c2ccccc2)cc1 | 97.5%
55 | CCn1cc(C(=O)N/N=C/c2cccc(F)c2)c(=O)c2cc(F)c(N3CCNC(C)C3)c(F)c21 (stereo not given) | 39.4%
56 | CCCC(=O)NC(c1ccc2c(c1)OCO2)c1cc(Cl)c2cccnc2c1O (stereo not given) | 37.7%
57 | O=C(c1cccc(N2CCOCC2)n1)c1c[nH]c2ccccc12 | 94.1%
58 | Cc1cc(C(=O)CCCC(=O)c2cc(C)c(O)c(C)c2)cc(C)c1O | 99%
59 | O=C(/C=C/c1ccccc1)c1cccc2ccccc12 | 42.1%
60 | CNC(=O)c1cc(Oc2ccc3c(c2)sc2nc(-c4ccc(NC(=O)[C@@H](NC(=O)OC)C(C)C)cc4)cn23)ccn1 | 82.5%

Row | Structure (SMILES) | growth
61 | FC(F)(F)c1[nH]ncc1-c1nc2ccc3[nH]ncc3c2c2c1CCCC2 | 8.87% (active)
62 | COC(=O)c1ccc2c(c1)c1c(C)c3cnccc3c(C)c1n2C | 3.86% (active)
63 | CC1=C2[C@@H](CC1)[C@]1(C)O[C@@](C3CCNCC3)(C[C@H]1OC(=O)CO)[C@H]2OC(=O)/C=C/c1ccccc1 | 87.7%
64 | CCOC(=O)CC1CSC(N/N=C/c2ccc(F)c(Br)c2)=N1 (stereo not given) | 92.3%
65 | O=C1/C(=C/c2cccc(Br)c2)COc2ccc(O)cc21 | 67.6%
66 | O=C(Cn1nc(-c2cccc3ccccc23)ccc1=O)NCc1cccc(Cl)c1 | 52.9% [50 µM]
67 | COc1cc(O)c2c(=O)c3c(CC=C(C)C)cc(OC)c(O)c3oc2c1 | 51.9%
68 | Nc1ccc(Br)cc1C(F)(F)F | 108%
69 | O=C(Nc1ccc(Oc2cccc(Cl)c2)c(Cl)c1)c1cccnn1 | 83.9%
70 | COc1cccc(-c2cn3nc(-c4cn(C)c5ccccc45)sc3n2)c1 | 94.8%
71 | c1ccc(-c2c(-c3ccccc3)[n+](Cc3ccc4ccccc4c3)cn2Cc2ccc3ccccc3c2)cc1 | -89.1% (active)
72 | COc1ccc(C2[C@@H](c3ccccc3)C(=O)N2c2cc(OC)c(OC)c(OC)c2)cc1F (stereo not given in full) | 31.5%
73 | CC(C)CCC[C@@H](C)[C@H]1CC[C@H]2[C@@H]3CC=C4c5sc(Nc6cc(C(F)(F)F)cc(C(F)(F)F)c6)nc5CC[C@]4(C)[C@H]3CC[C@]12C | 101%
74 | Nc1cc(C(=O)O)cc(-n2c(O)c(C=C3N=c4ccccc4=N3)sc2=S)c1 | 97.6%
75 | COc1cccc(CNc2c3ccccc3nc3ccccc23)c1OC | 61.7%
76 | Clc1ccc(Nc2ncc(Cc3cccc(Cl)c3Cl)s2)cc1 | 98.3%
77 | CCOC(=O)c1cnn(CC(C)O)c1NC(=O)NCc1cccc(F)c1 (stereo not given) | 101%
78 | C=C1C(=O)O[C@@H]2C3C(=C(C)CC[C@@H]12)CC1O[C@]13C (stereo not given in full) | 91.2% [6.75 µM]
79 | CCOC(=O)C1=C(c2ccccc2)N=C2N(c3ccccc3)N=C(C(C)=O)N2C1c1ccc(F)cc1 (stereo not given) | 99.2%
80 | CCCOC(=O)Nc1nc2ccc(SCC)cc2s1 | 92.8%
